Source: PubChem BioAssay (NCI)
Compounds without any hit were thinned out: in the full panel of roughly 83,000, 20% have a hit.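 Single-dose data. Exposure time 48 hours. Values below 10 considered active.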 Active and inactive are the calls of the source.

system: HL-60(TB) leukemia; assay: NCI-60 one-dose screen, 48 h (100 = growth as untreated, 0 = no growth, -100 = all killed); conditions: 10 µM unless noted

SMILES	growth
CC(=O)c1c(C)nc(SCC(=O)Nc2ccc(Cl)cc2)n1-c1ccc(Cl)cc1	86.6% (inactive)
O=C(Nc1ccc2[nH]ncc2c1)c1csc(Nc2ccccc2)n1	9.35% (active)
CCOC(=O)c1cc(C(=O)c2ccc(Br)cc2)n2cc(C)cc(C)c12	103% (inactive)
CCCCCCC/C=C/[C@H]1O[C@]2(O)C(=O)C=C3C[C@@H](O[C@@H]4O[C@H](CO)[C@@H](O)C(O)[C@@H]4O)C[C@@H]3[C@H]2C=C1C (stereo not given in full)	-46.4% (active)
Cc1n[nH]c(=O)n(/N=C\c2c[nH]c3ccccc23)c1=O	89.1% (inactive)
COc1cc2nc(N3CCCC3)nc(Nc3ccccc3)c2cc1OC	-53.9% (active)
CCOC(=O)CCCS(C)(=O)=O	117% (inactive)
Cn1c(-c2c(N)n(Cc3cccnc3)c3nc(C#N)c(C#N)nc23)nc2ccccc21	50.3% (inactive)
O=C(Nc1ncc(Cc2ccccc2)s1)c1ccc2c(c1)OCCCO2	11.8% (inactive)
C=C(C)[C@@H]1C[C@H](O)Cc2cc(Cl)cc(Cl)c2N1	112% (inactive)
FC(F)(F)c1cccc(-n2nnc3cnc(Nc4ccc(N5CCCCC5)cc4)nc32)c1	103% (inactive)
CCN(CC)CCN1C(=O)c2c(c(C)c3c(oc4ccc(OC)cc43)c2C)C1=O	93.3% (inactive)
Cc1ccccc1Nc1n[nH]c(Cc2ccccc2)n1	66.9% (inactive)
CCOC(=O)c1cnn(-c2nc(-c3ccc(F)cc3)c(C#N)c(N3CCOCC3)n2)c1N	93.1% (inactive)
O=Cc1c[nH]c2ccc(NC(=O)OCc3ccccc3)cc12	200% (inactive)
